Results from PubChem BioAssay (NCATS).
Several values for one entry are separate records, joined by “and”; a condition that tells them apart may be missing. Equal values may be shown once. Results filed as inconclusive are left out. Activity calls are given as the source filed them. Unless noted, calls come from the whole dose curve; as a rule, active = well fitted curve in the direction sought with a large enough effect; inconclusive = small, poorly fitted or top-dose-only effect, or another doubt; inactive = no such curve, though single readings can be large; an effect the other way counts as inactive or inconclusive.

Experiments:
[1] = Primary qHTS for small molecule stabilizers of the endoplasmic reticulum resident proteome: Secreted ER Calcium Modulated Protein (SERCaMP) assay (AID 1508630); note: % is set by controls: 0 for no effect and ±100 for the full control effect
How it was run: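 GLuc-SERCaMP-expressing SH-SY5Y cells, pretreated 16 h with compound, are challenged with thapsigargin to empty ER calcium stores; after 4 h, coelenterazine is added directly to the medium and luminescence is imaged.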

[2] = biological target: Cytochrome P450 2D6 (Homo sapiens) (UniProt P10635); experiment: Cytochrome P450 family 2 subfamily D member 6 (CYP2D6) small molecule antagonists: luciferase biochemical (cell-free) qHTS assay (AID 1645840; active = well fitted curve in the direction sought with a large enough effect in the repeat runs; an effect the other way counts as inactive or inconclusive; note: nearly all actives have a fitted effect of over 55% in size; note: potency is the fitted concentration of half-maximal effect; for activity change, negative = inhibition: % is set by controls: 0 for no effect and ±100 for the full control effect)
How it was run: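 P450-Glo luminescent screen: recombinant CYP2D6 enzyme–proluciferin substrate mix preincubated with compound 10 min at room temperature, then NADPH regeneration added for 1 h at room temperature. Detection reagent added for 20 min; luciferin light read as relative luminescence units.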

[3] = biological target: Cytochrome P450 2C9 (Homo sapiens) (UniProt P11712); experiment: Cytochrome P450 family 2 subfamily C member 9 (CYP2C9) small molecule antagonists: luciferase biochemical (cell-free) qHTS assay (AID 1645842; active = well fitted curve in the direction sought with a large enough effect in the repeat runs; an effect the other way counts as inactive or inconclusive; note: nearly all actives have a fitted effect of over 55% in size; note: potency is the fitted concentration of half-maximal effect; for activity change, negative = inhibition: % is set by controls: 0 for no effect and ±100 for the full control effect)
How it was run: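 Luminescence, after 20 min with luciferin detection reagent, reflected CYP2C9 turnover during a 1 h NADPH-driven reaction at 37C. Enzyme-substrate mix contained 0.4% bovine serum albumin and was preincubated with compound 10 min at room temperature.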

[4] = Primary qHTS for inhibitors of nuclear receptor binding SET domain protein 2 (NSD2) in an isogenic RCH-ACV NSD2 p.E1099K mutant (9B) (AID 1645876); note: nearly all actives have a fitted effect of over 70% in size; note: potency is the fitted concentration of half-maximal effect
[5] = Primary qHTS for inhibitors of nuclear receptor binding SET domain protein 2 (NSD2) in an RCH-ACV wild type WT cells (2C) (AID 1645877); note: nearly all actives have a fitted effect of over 70% in size; note: potency is the fitted concentration of half-maximal effect
[6] = biological target: N-terminal Xaa-Pro-Lys N-methyltransferase 1 (Homo sapiens) (UniProt Q9BV86); experiment: Confirmatory qHTS for Inhibitors of N-terminal methyltransferase 1 (NTMT1): MTaseGlo Assay (AID 1645874); note: potency is the fitted concentration of half-maximal effect; nearly all actives have a fitted effect of over 65% in size
How it was run: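 Luminescent MTase-Glo read-out of SAH. 125 nM NTMT1, 100 uM SAM, 1 uM SPKRIA substrate, 30 min RT reaction after 15 min compound preincubation. Normalized to no-enzyme and DMSO controls; Hill fit.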

[7] = biological target: Catechol O-methyltransferase (Homo sapiens) (UniProt P21964); experiment: Confirmatory Screen for Target Class Profiling of Small Molecule Inhibitors of Methyltransferases (AID 1745852; calls by dose curve; note: potency is the fitted concentration of half-maximal effect); settings: MTase-Glo luminescence, SAH detection, recombinant enzyme; measured here: COMT max response; stronger effect = lower value
[8] = biological target: Guanidinoacetate N-methyltransferase (Homo sapiens) (UniProt Q14353); experiment: as above; settings: MTase-Glo luminescence, SAH detection, recombinant enzyme; activity change, negative = inhibition: at 57.3 µM (top of the series) unless noted

Chain of Cytochrome P450 2C9 (Homo sapiens) (P11712 whole entry, looked up): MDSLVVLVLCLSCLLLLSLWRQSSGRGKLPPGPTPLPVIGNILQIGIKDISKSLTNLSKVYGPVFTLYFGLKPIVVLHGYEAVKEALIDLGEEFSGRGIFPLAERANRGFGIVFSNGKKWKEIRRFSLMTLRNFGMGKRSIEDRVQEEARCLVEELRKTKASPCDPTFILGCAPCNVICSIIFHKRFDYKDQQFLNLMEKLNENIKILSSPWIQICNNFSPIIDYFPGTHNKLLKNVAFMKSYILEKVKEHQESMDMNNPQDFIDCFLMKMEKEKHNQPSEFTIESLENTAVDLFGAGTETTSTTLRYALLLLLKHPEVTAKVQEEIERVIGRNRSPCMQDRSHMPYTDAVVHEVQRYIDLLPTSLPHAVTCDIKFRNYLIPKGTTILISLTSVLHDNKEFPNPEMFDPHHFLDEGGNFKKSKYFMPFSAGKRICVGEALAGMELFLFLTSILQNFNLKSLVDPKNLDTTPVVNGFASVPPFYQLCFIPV
Chain of Cytochrome P450 2D6 (Homo sapiens) (P10635 whole entry, looked up): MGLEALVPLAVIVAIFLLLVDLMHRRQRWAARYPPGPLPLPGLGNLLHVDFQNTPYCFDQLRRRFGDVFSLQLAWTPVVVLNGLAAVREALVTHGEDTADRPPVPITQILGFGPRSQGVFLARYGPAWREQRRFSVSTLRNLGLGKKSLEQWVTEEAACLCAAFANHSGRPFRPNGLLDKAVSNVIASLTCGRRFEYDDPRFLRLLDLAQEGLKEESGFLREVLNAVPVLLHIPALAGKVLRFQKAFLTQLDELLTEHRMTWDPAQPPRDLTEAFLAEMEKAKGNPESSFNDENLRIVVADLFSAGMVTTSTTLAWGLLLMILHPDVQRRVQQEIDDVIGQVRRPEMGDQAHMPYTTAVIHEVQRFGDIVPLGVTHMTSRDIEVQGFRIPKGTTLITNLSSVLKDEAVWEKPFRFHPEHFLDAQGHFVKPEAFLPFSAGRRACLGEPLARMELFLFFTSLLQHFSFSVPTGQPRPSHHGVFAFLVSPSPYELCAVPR
Chain of N-terminal Xaa-Pro-Lys N-methyltransferase 1 (Homo sapiens) (Q9BV86 whole entry, looked up): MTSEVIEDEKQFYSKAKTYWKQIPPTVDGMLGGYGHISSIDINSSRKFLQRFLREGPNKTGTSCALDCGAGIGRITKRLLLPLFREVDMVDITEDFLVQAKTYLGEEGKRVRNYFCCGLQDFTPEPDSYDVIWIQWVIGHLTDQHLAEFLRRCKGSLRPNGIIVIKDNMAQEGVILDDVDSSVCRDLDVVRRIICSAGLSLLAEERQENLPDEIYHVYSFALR
Chain of Catechol O-methyltransferase (Homo sapiens) (P21964 whole entry, looked up): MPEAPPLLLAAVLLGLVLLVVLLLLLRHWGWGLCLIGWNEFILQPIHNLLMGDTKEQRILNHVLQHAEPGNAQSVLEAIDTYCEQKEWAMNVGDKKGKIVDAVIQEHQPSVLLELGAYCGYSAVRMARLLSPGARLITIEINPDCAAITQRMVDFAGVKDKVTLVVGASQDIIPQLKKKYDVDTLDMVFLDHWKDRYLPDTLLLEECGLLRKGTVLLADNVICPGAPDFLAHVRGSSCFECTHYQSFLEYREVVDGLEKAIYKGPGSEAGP

Row | Structure (SMILES) | Potency [1] | Potency [2] | Potency [3] | Potency [4] | Potency [5] | Potency [6] | activity [7] [%] | Potency [8]
1 | Cn1cncc1[C@@](N)(c1ccc(Cl)cc1)c1ccc2c(c1)c(-c1cccc(Cl)c1)cc(=O)n2C | inactive | 16.9 µM (active) | 0.169 µM (active) | inactive | – | – | – | –
2 | COc1cc(Nc2ncc(F)c(Nc3ccc4c(n3)N(COP(=O)(O)O)C(=O)C(C)(C)O4)n2)cc(OC)c1OC | inactive | inactive | 10.7 µM (active) | 1.29 µM (active) and 5.17 µM (active) and 1.48 µM (active) | 1.15 µM (active) and 5.17 µM (active) and 1.66 µM (active) | – | – | –
3 | CC(C)c1cc(C(=O)N2Cc3ccc(CN4CCN(C)CC4)cc3C2)c(O)cc1O | inactive | inactive | 12 µM (active) | 115 nM (active) and 148 nM (active) | 129 nM (active) and 166 nM (active) | – | – | –
4 | CNC(=O)c1c(F)cccc1Nc1nc(Nc2cc3c(cc2OC)CCN3C(=O)CN(C)C)nc2[nH]ccc12 | inactive | inactive | 0.425 µM (active) | 5.15 µM (active) and 7.42 µM (active) | – | – | – | –
5 | CN(C)CC(C)(C)CNc1nn2c(-c3ccccc3)nnc2cc1C1CCC1 | inactive | 2.13 µM (active) | 8.49 µM (active) | inactive | – | – | – | –
6 | C#Cc1cccc(Nc2ncnc3cc(OC)c(OCCCCCCC(=O)NO)cc23)c1 | inactive | 4.77 µM (active) | 10.7 µM (active) | 515 nM (active) and 590 nM (active) | 230 nM (active) and 296 nM (active) | 31.2 µM (active) | – | –
7 | COc1ccc(-n2nc(C(N)=O)c3c2C(=O)N(c2ccc(N4CCCCC4=O)cc2)CC3)cc1 | inactive | inactive | inactive | inactive | – | – | – | –
8 | OCCCNc1cc(-c2ccnc(Nc3cccc(Cl)c3)n2)ccn1 | inactive | 13.5 µM (active) | 10.7 µM (active) | 29 nM (active) and 52.5 nM (active) | 51.7 nM (active) and 33.2 nM (active) | 22.4 µM (active) | -80.2 | 10.8 µM (active)
9 | Cc1ccc2nc(NC(=O)CSc3nc4c(c(=O)n3-c3ccccc3)SCC4)sc2c1 | inactive | inactive | inactive | inactive | – | – | – | –
10 | CCCNC(=O)Nc1ccc(Oc2ncnc3cc(OC)c(OC)cc23)cc1Cl | inactive | inactive | inactive | – | – | – | – | –
11 | Cc1cnc(Nc2ccc(F)cc2Cl)nc1-c1c[nH]c(C(=O)N[C@H](CO)c2cccc(Cl)c2)c1 | inactive | 8.49 µM (active) | 3.38 µM (active) | 2.9 µM (active) and 18.6 µM (active) | 3.65 µM (active) and 14.8 µM (active) | – | – | –
12 | CC(C)CC(=O)Nc1n[nH]c2c1CN(C(=O)C1CCN(C)CC1)C2(C)C | inactive | inactive | inactive | 129 nM (active) and 662 nM (active) | 580 nM (active) and 590 nM (active) | – | – | –
13 | CC(C)c1noc(N2CCC(COc3ccc(-c4ccc(S(C)(=O)=O)cc4)nc3)CC2)n1 | inactive | inactive | – | – | – | – | – | –
14 | COc1cccc2c(NCc3ccccc3)nc(-n3c(N)nc4ccccc43)nc12 | inactive | 1.9 µM (active) | 6.74 µM (active) | 8.33 µM (active) | – | – | – | –
15 | Cn1cc(-c2ccncc2)c(-c2ccc(OCc3ccc4ccccc4n3)cc2)n1 | inactive | 7.56 µM (active) | 0.601 µM (active) | 12.9 µM (active) | 14.5 µM (active) | – | – | –
16 | CCOc1ccccc1OCCNC(C)Cc1ccc(OC)c(S(N)(=O)=O)c1 (stereo not drawn) | inactive | 10.7 µM (active) | inactive | inactive | inactive | – | – | –
17 | Nc1nc(Nc2ccc(S(N)(=O)=O)cc2)nn1C(=O)c1c(F)cccc1F | inactive | inactive | 0.12 µM (active) | 1.63 µM (active) and 2.35 µM (active) | 1.63 µM (active) and 1.86 µM (active) | – | – | –
18 | COc1cc2nccc(Oc3ccc(NC(=O)C4(C(=O)Nc5ccc(F)cc5)CC4)cc3)c2cc1OC | inactive | inactive | 2.68 µM (active) | 3.65 µM (active) and 5.25 µM (active) | 4.09 µM (active) and 4.68 µM (active) | – | – | –
19 | Cc1ccc(C(=O)Nc2ccc(CN3CCN(C)CC3)c(C(F)(F)F)c2)cc1C#Cc1cnc2cccnn12 | inactive | 16.9 µM (active) | 12 µM (active) | 29 nM (active) and 186 nM (active) | 91.6 nM (active) and 209 nM (active) | – | – | –
20 | Cn1cc(-c2[nH]c3cc(NC(=O)[C@H](N)C4CCCCC4)cc4c3c2C=NNC4=O)cn1 | inactive | inactive | 9.52 µM (active) | 578 nM (active) and 833 nM (active) | 728 nM (active) and 742 nM (active) | – | – | –
21 | Cc1ccc(C(=O)Nc2cccc(C(F)(F)F)c2)cc1-c1ccc2nc(NCCN3CCOCC3)ncc2c1 | inactive | 12 µM (active) | 1.69 µM (active) | 1.45 µM (active) and 2.63 µM (active) | 1.83 µM (active) and 4.17 µM (active) | – | – | –
